Measured values: ChEMBL document CHEMBL3988442, “University of Dundee, Small-Polar-MMV Screening Library” (2021)
About 13,000 (27%) of roughly 48,000 compounds showed an effect of 50% or more. The list shows a part of the results.

Each molecule was assayed on Wolbachia pipientis (assay: Anti-Wolbachia Cell-Based Screen). Conditions: 5 µM.
Type: functional
Design: scale not given: in the data most compounds retested in dose-response had high values

Compound	Percent Effect [%]
CCn1ccnc1CN1CCN(CCC(=O)NC(C)(C)C)CC1C (stereo not given)	-7.568
CC(=O)NCC(=O)N1Cc2nccn2CC(COc2cccnc2)C1.O=C(O)C(F)(F)F (stereo not given)	111.9
c1ccc(-n2ccc(CN3CCCC3Cn3cncn3)n2)cc1 (stereo not given)	128.5
Cc1cccc(CN2CCC3(CCCN(C(=O)NC4CC4)C3)C2=O)n1.O=C(O)C(F)(F)F (stereo not given)	34.29
Cc1ccc(NC2(C(=O)NCc3c(C)n[nH]c3C)CCCC2)cc1	1.889
CC(C)CNC(=O)Cn1cc(C(N)=O)c(-c2ccccc2)n1	7.305
Cn1cnc2c1CCN(Cc1cccc(C(N)=O)c1)C2	-6.228
CC(C)Cc1noc(CN2CCC(NC(=O)c3cccs3)CC2)n1	5.621
CCN(Cc1noc(C)n1)C(=O)CCc1scnc1C	1.92
Cc1ccccc1CNC(=O)Cc1c(C)nc2cc(=O)[nH]n2c1C	1.807
Cc1cc(=O)n(C)cc1NC(=O)Cc1cc(F)ccc1F	0.6087
CN(CCc1ccccn1)c1cc(N2CCCCC2)ncn1	-10.66
Cc1ccc(S(=O)(=O)Nc2c(C)nn(C)c2C)cc1C	-30.32
COC1CCN(S(=O)(=O)N2CCCC2c2ccco2)CC1 (stereo not given)	-19.32
COC(=O)c1ccc(F)c(Cn2nc(C)cc2C)c1	-3.045
CCc1cnc2c(c1Nc1ccncc1)c(=O)n(C)c(=O)n2C	1.173
CC1CCN(S(=O)(=O)c2cccn(CC(=O)NC(C)(C)C)c2=O)CC1	-3.132
CCc1nc(N2CCCC(CCCOC)(C(=O)O)C2)ncc1C (stereo not given)	-7.437
Cc1occc1C(=O)N1CCC2(CCCN(c3ncc(F)cn3)C2)C1.O=C(O)C(F)(F)F (stereo not given)	116.2
CC(C)c1cccc(CSc2nnc(CN3CCCC3=O)o2)n1	6.014
Cc1occc1C(=O)NCC(=O)NCCOc1ccc2c(c1)CCC2	29.83
CN(C)c1nc2c(c(=O)[nH]1)Cc1ccccc1OC2	-4.691

Compound	Percent Effect [%]
CN(C(=O)CN1CCCC1c1cnn(C)c1)C1(C#N)CCCCC1 (stereo not given)	17.82
COc1ccc(-c2noc([C@@H](C)NS(=O)(=O)CC(C)C)c2C(=O)O)cc1	-11.95
Cc1ncc(C(=O)N2CC[C@@]3(O)CCN(C(=O)N(C)C)C[C@H]3C2)cn1	-6.772
CN(Cc1cccnc1)Cc1cn2c(n1)CN(C1CCOCC1)CC2	108.1
COc1cccc(N2CCN(C(=O)C(C)Oc3ccccc3)CC2=O)c1 (stereo not given)	9.152
CN(C)C(=O)c1cccnc1-c1ccc2c(c1)OCCO2	-4.201
CNc1cc(C(=O)N(C)Cc2cc(-c3cccs3)n[nH]2)ccn1	11.01
COC(=O)C(c1cc(F)ccc1F)N(C)C(=O)c1cnc(C)cn1 (stereo not given)	103
c1ccc(Oc2nccc3occc23)c(CN2CCCCC2)c1	-8.744
COC(=O)[C@@H](NC(=O)c1coc(COc2cccc(F)c2F)n1)C(C)C	-36.4
CCc1cc(C)c(C(=O)N2CCCC2CC(=O)c2cnn(C)c2)o1 (stereo not given)	-2.154
O=C(O)C1(Cc2ccccc2Cl)CCN(c2ncccn2)CC1	4.771
CCN(Cc1nc2c(cnn2C)c(=O)[nH]1)c1cccc(Cl)c1	-0.7695
CC(C)(C)CN(CCO)C(=O)Nc1cccc(N2CCNC2=O)c1	0.4334
O=C(c1ncccn1)N1C[C@@H]2COC[C@]2(COc2cccnc2)C1	108.1
COCCOc1ccc(F)cc1NCc1nc2ccccc2n1C	110.1
CC(C)C(C(=O)NCC1CC1)n1cnc2cc(F)c(F)cc21 (stereo not given)	-9.964
CCc1nc(C2CCCN2CC(=O)Nc2cc(C)on2)no1 (stereo not given)	106.9
CC1c2ccsc2CCN1Cc1cc2c(cc1O)OCO2 (stereo not given)	137.7
O=C(O)c1cccnc1CN1CCCCC1CCc1cccs1 (stereo not given)	113
O=C(c1cc2c(s1)CCN2C(=O)C1CC1)N1CCCC1	-2.581
Cc1ncc2c(n1)CN(C(C(N)=O)c1ccccc1)CC2 (stereo not given)	4.006

Compound	Percent Effect [%]
Cc1ccc(-c2nc(CN3CCc4c(ncn4C)C3)cs2)o1	0.8085
CC(C)n1cc(CN2CCCN(C(=O)C(C)n3cncn3)CC2)cn1 (stereo not given)	115.2
Cc1ccc(S(=O)(=O)N2CCCCC(N3CCN(C)CC3)C2)cc1F (stereo not given)	-10.96
CC(C)N1CCN2C(=O)N(C3CCCCC3)C[C@H]2C1	0.5796
CC1(C)CC1(C(=O)N1CC(c2cccnc2)C1)c1ccccc1F (stereo not given)	-22.23
O=C(Cc1cccc(F)c1F)N1CCOC(c2cccc(O)c2)C1 (stereo not given)	-10.07
CC(C)N1CCC2(CC1)CC(c1cccnc1)C(=O)N2 (stereo not given)	-11.82
CO[C@@H]1CCN(Cc2ccc(C)o2)[C@H]1Cc1ccccc1.O=C(O)C(F)(F)F	10.3
CCc1nc(C)ncc1C(=O)N1CC(=O)N(C)c2ccccc21	-0.2346
COCCC1(CO)CCCN(Cc2ccc(C(F)(F)F)nc2)C1 (stereo not given)	4.896
Cc1cncc(C(=O)N2CCOc3nc(C)ccc32)c1	1.683
CC(=O)N1CCC2(CC1)CC(Oc1ccccc1)CO2 (stereo not given)	-5.824
CN1C(=O)CO[C@H](c2ccc(NC(=O)c3cccnc3)cc2)[C@H]1CO	-10.51
OCc1ccc(-c2nccn2CCC2=CCCCC2)o1	-8.705
O=C(CCc1nc2cccnc2[nH]1)Nc1cccnc1	5.191
Cc1cccc(C(=O)N2CCCSCC2CN2CCCC2)c1 (stereo not given)	114.9
O=C(NCCNc1ccc(C(F)(F)F)cn1)c1ccc(F)cc1Cl	145.5
COC1CCN(C(=O)Nc2cc(C(F)(F)F)c[nH]c2=O)CC1	107.9
Cc1noc(C2CCC3(CCN(C(=O)c4sccc4C)CC3)O2)n1 (stereo not given)	105.9
O=C(NCCC1CCCO1)c1ccccc1N1CCOCC1 (stereo not given)	-10.37
CC(=O)N1CCC(c2nccnc2Nc2ncc(C)s2)CC1	69.11
